Experiment [1] addresses T1, Ephrin type-B receptor 1 (Homo sapiens) (UniProt P54762).
T1 sequence (whole entry): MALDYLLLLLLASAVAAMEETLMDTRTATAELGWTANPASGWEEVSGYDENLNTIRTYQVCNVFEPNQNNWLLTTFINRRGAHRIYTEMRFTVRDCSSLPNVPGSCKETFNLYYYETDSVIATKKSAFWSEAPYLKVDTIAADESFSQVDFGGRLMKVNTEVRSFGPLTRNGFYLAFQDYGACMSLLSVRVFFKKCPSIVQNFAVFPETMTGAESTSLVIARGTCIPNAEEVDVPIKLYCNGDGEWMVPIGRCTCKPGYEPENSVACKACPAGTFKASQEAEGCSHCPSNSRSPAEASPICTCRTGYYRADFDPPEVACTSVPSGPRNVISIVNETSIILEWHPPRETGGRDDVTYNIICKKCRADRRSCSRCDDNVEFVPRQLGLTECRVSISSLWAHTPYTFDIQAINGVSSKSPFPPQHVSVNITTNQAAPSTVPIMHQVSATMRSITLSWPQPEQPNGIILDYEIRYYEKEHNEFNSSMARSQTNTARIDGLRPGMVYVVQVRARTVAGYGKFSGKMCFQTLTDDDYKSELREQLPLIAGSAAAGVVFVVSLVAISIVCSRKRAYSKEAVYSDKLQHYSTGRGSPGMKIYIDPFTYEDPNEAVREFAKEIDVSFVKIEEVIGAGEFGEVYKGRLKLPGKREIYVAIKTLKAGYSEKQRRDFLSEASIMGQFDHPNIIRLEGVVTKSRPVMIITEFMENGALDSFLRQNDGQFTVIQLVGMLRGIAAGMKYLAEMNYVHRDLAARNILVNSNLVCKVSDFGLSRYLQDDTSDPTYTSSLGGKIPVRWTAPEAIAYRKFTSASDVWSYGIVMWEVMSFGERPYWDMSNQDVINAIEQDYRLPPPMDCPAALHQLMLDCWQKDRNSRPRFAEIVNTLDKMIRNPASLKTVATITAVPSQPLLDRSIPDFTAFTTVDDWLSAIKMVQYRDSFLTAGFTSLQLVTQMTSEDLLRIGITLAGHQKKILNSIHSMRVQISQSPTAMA
The conditions noted are these: at 10 µM.

Experiment [2] concerns the target T2, Ephrin type-B receptor 2 (Homo sapiens) (UniProt P29323).
T2 sequence (whole entry): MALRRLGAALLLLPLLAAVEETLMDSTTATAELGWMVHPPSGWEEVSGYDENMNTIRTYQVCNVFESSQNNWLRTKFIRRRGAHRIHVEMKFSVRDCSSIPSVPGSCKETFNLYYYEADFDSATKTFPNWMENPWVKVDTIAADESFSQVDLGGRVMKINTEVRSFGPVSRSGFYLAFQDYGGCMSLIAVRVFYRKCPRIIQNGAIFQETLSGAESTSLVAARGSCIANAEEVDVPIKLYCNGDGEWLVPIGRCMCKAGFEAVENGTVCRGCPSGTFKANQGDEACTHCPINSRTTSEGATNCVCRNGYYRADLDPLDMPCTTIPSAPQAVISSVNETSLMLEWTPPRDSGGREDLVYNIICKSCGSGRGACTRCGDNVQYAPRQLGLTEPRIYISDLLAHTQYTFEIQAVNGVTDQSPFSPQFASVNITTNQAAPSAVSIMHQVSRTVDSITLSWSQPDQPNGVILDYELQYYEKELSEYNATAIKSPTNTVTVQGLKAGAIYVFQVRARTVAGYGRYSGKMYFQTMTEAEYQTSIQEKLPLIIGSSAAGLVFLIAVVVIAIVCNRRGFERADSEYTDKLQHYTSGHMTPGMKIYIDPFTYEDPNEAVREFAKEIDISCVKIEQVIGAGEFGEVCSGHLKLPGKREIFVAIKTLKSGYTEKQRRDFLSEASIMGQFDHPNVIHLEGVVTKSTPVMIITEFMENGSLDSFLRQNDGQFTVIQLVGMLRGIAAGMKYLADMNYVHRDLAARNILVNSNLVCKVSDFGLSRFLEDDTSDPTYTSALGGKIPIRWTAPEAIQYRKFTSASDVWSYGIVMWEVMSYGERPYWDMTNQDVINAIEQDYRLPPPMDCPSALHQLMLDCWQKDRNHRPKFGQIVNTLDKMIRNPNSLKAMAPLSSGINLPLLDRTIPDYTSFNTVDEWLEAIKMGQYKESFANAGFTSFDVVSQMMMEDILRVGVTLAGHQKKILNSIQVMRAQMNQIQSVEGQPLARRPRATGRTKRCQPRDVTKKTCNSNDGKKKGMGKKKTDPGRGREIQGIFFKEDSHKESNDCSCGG
The conditions noted are these: at 1 µM.

Experiment [3] deals with T2, Ephrin type-B receptor 2 (Homo sapiens). The conditions noted are these: at 10 µM.
The target in experiment [4] is T3, Ephrin type-B receptor 3 (Homo sapiens) (UniProt P54753).
T3 sequence (whole entry): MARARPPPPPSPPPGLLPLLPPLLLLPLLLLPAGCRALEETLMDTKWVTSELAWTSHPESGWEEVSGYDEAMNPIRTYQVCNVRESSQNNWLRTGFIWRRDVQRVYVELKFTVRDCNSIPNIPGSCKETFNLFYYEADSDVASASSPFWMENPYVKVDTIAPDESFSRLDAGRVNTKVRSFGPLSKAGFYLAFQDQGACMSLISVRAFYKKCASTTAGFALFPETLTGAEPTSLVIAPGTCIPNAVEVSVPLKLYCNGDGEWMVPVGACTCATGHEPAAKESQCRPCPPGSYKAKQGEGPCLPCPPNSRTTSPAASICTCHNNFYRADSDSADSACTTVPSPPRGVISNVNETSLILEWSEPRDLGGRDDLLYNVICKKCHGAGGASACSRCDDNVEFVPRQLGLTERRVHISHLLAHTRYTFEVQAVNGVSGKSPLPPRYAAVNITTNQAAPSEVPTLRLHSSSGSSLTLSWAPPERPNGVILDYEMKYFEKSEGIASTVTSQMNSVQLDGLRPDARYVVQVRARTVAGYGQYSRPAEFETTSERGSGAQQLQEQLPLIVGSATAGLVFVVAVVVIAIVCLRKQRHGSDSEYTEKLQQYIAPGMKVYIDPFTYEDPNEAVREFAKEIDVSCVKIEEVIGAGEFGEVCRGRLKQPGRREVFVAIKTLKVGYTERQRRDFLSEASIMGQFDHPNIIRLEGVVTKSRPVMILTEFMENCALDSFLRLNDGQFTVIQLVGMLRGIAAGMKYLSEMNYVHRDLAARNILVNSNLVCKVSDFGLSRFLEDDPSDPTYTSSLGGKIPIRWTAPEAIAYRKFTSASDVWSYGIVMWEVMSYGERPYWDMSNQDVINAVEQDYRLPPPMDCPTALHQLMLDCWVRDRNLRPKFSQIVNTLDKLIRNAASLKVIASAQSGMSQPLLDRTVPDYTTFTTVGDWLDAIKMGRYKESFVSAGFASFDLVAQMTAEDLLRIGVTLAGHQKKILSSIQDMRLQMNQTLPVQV
Conditions: at 1 µM; call rule not given here.

In experiment [5] the target is T3, Ephrin type-B receptor 3 (Homo sapiens). The conditions noted are these: at 10 µM.
Experiment [6] deals with T4, Ephrin type-B receptor 4 (Homo sapiens) (UniProt P54760).
T4 sequence (whole entry): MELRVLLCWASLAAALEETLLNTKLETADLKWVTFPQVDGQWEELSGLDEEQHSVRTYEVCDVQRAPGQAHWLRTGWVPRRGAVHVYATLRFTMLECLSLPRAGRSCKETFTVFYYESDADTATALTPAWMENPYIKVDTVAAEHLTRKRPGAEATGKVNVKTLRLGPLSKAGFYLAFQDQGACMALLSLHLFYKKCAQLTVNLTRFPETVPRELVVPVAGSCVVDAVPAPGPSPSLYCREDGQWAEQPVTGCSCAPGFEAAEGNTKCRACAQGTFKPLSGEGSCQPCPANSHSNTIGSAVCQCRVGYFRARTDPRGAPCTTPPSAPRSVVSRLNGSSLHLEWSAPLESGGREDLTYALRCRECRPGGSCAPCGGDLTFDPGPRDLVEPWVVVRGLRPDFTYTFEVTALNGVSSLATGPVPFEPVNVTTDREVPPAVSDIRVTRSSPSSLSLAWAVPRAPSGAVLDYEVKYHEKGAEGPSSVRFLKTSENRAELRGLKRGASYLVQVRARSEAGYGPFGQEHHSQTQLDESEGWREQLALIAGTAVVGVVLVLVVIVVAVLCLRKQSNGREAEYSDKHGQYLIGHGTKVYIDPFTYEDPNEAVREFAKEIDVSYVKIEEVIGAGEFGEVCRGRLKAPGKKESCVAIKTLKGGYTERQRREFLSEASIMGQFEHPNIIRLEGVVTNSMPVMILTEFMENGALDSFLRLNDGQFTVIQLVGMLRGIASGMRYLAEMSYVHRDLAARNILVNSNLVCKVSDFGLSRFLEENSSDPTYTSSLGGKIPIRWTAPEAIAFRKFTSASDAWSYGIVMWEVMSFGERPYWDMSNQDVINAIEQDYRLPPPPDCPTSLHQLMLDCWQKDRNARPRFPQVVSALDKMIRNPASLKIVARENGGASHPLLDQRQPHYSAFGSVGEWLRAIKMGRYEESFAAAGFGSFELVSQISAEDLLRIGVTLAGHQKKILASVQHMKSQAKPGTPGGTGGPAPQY
Conditions: at 1 µM.

Experiment [7] deals with T4, Ephrin type-B receptor 4 (Homo sapiens). Conditions: at 10 µM.
The target of experiment [8] is Receptor tyrosine-protein kinase erbB-4 (Homo sapiens) (UniProt Q15303). Conditions: at 1 µM.
Chain of Receptor tyrosine-protein kinase erbB-4 (Homo sapiens) (Q15303 whole entry): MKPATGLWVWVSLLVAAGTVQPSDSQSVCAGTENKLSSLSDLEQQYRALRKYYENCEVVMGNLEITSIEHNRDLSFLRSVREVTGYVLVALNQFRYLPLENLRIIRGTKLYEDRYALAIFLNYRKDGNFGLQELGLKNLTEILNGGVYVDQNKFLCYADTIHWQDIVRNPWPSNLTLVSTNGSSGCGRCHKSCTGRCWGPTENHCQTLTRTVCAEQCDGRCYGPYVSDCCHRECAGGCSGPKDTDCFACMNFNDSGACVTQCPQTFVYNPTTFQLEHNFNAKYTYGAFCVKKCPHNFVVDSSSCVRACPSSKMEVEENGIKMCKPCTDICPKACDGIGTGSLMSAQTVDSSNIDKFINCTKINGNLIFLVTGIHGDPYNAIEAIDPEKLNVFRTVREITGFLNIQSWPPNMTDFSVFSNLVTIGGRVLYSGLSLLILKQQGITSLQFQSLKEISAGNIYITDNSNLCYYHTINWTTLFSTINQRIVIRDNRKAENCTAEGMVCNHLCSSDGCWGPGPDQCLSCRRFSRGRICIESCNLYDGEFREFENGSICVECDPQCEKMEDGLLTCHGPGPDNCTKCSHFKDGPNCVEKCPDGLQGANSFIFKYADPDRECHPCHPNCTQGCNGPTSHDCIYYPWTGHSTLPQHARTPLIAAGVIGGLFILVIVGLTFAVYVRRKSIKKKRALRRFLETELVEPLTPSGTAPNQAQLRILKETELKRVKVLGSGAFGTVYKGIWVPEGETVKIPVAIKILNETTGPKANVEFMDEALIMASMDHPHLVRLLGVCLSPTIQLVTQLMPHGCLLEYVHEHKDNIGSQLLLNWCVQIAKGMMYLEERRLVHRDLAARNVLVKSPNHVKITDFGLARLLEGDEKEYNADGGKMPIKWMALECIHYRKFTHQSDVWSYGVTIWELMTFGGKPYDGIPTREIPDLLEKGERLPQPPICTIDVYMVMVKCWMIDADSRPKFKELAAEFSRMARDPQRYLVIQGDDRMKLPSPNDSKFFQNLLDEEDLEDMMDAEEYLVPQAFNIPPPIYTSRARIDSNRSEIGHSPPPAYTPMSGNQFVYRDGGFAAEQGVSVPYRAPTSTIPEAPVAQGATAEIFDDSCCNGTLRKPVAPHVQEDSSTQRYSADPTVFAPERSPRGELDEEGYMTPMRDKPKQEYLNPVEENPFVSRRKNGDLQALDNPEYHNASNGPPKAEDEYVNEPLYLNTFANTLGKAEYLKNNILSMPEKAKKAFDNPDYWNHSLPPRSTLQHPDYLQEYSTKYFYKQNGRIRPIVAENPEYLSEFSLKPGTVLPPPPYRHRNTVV
Experiment [9] shares this target. Conditions: at 10 µM.
For experiment [10], the target named is Focal adhesion kinase 1 (Homo sapiens) (UniProt Q05397). Conditions: at 1 µM.
Chain of Focal adhesion kinase 1 (Homo sapiens) (Q05397 2-1052 limits assumed): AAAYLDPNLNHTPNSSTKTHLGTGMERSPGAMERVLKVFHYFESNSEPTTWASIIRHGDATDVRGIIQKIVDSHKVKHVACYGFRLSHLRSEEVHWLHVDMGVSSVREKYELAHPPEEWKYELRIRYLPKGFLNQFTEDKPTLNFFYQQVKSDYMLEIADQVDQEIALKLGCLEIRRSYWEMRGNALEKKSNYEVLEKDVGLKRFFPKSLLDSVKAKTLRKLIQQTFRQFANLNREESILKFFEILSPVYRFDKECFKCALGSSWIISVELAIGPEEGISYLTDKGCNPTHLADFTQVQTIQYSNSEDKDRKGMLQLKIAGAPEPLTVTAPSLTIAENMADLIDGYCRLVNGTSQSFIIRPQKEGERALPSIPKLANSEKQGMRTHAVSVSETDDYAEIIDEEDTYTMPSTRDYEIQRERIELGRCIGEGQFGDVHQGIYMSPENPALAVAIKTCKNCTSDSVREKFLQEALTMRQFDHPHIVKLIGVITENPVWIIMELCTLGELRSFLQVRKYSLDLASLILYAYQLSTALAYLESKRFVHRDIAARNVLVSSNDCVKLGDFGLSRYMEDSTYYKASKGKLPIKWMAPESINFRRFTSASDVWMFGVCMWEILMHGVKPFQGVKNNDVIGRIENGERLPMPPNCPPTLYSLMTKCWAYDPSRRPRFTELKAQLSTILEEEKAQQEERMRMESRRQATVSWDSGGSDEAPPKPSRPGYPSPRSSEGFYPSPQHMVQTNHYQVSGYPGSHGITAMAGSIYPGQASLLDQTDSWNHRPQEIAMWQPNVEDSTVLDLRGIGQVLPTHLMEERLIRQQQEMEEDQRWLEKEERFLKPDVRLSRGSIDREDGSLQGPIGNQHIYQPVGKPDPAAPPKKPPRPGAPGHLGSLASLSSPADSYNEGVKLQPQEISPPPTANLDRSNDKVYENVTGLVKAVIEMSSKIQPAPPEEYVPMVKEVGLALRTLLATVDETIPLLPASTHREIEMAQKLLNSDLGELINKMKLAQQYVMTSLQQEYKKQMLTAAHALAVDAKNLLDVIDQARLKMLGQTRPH

SMILES strings stand for the structures.

The residual activity is the signal under treatment as a percentage of the control signal. On to `COc1ccc(OC)c2c(=S)c3ccccc3[nH]c12`, for which the residual activity in experiment [1] is 83%; in experiment [2] it was 114%; in [3], 118%; in experiment [4], 114% (inactive); in experiment [5], 101%; in experiment [6], 97%. In addition, the residual activity in experiment [7] is 102%; in [8] it was 80%; in experiment [9], 77%; in experiment [10] it was 91%.
